Laboratory results published in article PMC11006913.
Substitutions are numbered along the chain they refer to.

Tests used:
Test in all cases: PBM; 200 nM protein, PBS
Conditions in all cases: dsDNA, one strand shown
HOXB6 [1] = molecular target: HOXB6 (Homo sapiens, UniProt P17509 132-218, K202E)
NKX2-6 = molecular target: T1, NKX2-6 (Homo sapiens, UniProt A6NCS4 118-204, R150C)
T1 sequence: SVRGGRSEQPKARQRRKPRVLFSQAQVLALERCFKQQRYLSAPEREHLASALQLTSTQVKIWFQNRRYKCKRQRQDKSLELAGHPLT

HOXB6 [2] = molecular target: HOXB6 (Homo sapiens, UniProt P17509 132-218)
Sequence of HOXB6 (Homo sapiens, UniProt P17509 132-218) (P17509 132-218): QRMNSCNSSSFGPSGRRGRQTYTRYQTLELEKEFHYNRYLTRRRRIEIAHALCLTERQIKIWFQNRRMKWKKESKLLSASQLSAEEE

MSX2 [3] = molecular target: MSX2 (Homo sapiens, UniProt P35548 130-214, R199I)
Sequence of MSX2 (Homo sapiens, UniProt P35548 130-214, R199I) (P35548 130-214 R199I): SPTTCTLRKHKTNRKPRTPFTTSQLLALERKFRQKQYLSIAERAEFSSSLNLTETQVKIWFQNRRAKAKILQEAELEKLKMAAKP

ALX1 [4] = molecular target: ALX1 (Homo sapiens, UniProt Q15699 118-204, L144V)
Sequence of ALX1 (Homo sapiens, UniProt Q15699 118-204, L144V) (Q15699 118-204 L144V): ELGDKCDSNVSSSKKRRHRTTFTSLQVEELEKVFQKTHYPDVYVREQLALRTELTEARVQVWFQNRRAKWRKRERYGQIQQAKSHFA

ALX3 [5] = molecular target: ALX3 (Homo sapiens, UniProt O95076 139-225, N203Q)
Sequence of ALX3 (Homo sapiens, UniProt O95076 139-225, N203Q) (O95076 139-225 N203Q): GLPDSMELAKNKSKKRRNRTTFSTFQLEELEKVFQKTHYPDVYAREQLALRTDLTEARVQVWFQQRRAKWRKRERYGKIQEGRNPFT

ALX1 [6] = molecular target: ALX1 (Homo sapiens, UniProt Q15699 118-204, L144R)
Sequence of ALX1 (Homo sapiens, UniProt Q15699 118-204, L144R) (Q15699 118-204 L144R): as the sequence (Q15699 118-204 L144V) above, with V27R counted along it

MSX2 [7] = molecular target: MSX2 (Homo sapiens, UniProt P35548 130-214)
Sequence of MSX2 (Homo sapiens, UniProt P35548 130-214) (P35548 130-214): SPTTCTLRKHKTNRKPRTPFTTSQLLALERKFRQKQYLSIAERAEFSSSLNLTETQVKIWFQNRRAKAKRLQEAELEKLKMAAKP

ALX3 [8] = molecular target: ALX3 (Homo sapiens, UniProt O95076 139-225)
Sequence of ALX3 (Homo sapiens, UniProt O95076 139-225) (O95076 139-225): as the sequence (O95076 139-225 N203Q) above, with Q65N counted along it

ALX3 [9] = molecular target: ALX3 (Homo sapiens, UniProt O95076 139-225, L168Q)
Sequence of ALX3 (Homo sapiens, UniProt O95076 139-225, L168Q) (O95076 139-225 L168Q): as the sequence (O95076 139-225 N203Q) above, with L30Q, Q65N counted along it

ALX3 [10] = molecular target: ALX3 (Homo sapiens, UniProt O95076 139-225, L168V)
Sequence of ALX3 (Homo sapiens, UniProt O95076 139-225, L168V) (O95076 139-225 L168V): as the sequence (O95076 139-225 N203Q) above, with L30V, Q65N counted along it

MSX2 [11] = molecular target: MSX2 (Homo sapiens, UniProt P35548 130-214, F161Y)
Sequence of MSX2 (Homo sapiens, UniProt P35548 130-214, F161Y) (P35548 130-214 F161Y): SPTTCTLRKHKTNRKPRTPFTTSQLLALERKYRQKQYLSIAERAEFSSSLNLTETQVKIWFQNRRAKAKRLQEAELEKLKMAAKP

NKX3-2 [12] = molecular target: NKX3-2 (Homo sapiens, UniProt P78367 192-278, P234S)
Sequence of NKX3-2 (Homo sapiens, UniProt P78367 192-278, P234S) (P78367 192-278 P234S): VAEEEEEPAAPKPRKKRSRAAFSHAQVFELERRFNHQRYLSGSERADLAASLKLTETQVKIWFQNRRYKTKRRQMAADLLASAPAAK

ALX1 [13] = molecular target: ALX1 (Homo sapiens, UniProt Q15699 118-204)
Sequence of ALX1 (Homo sapiens, UniProt Q15699 118-204) (Q15699 118-204): as the sequence (Q15699 118-204 L144V) above, with V27L counted along it

ALX3 [14] = molecular target: ALX3 (Homo sapiens, UniProt O95076 139-225, N203S)
Sequence of ALX3 (Homo sapiens, UniProt O95076 139-225, N203S) (O95076 139-225 N203S): as the sequence (O95076 139-225 N203Q) above, with Q65S counted along it

NKX3-2 [15] = molecular target: NKX3-2 (Homo sapiens, UniProt P78367 192-278)
Sequence of NKX3-2 (Homo sapiens, UniProt P78367 192-278) (P78367 192-278): as the sequence (P78367 192-278 P234S) above, with S43P counted along it

HOXA2 [16] = molecular target: HOXA2 (Homo sapiens, UniProt O43364 129-215, R185T)
Sequence of HOXA2 (Homo sapiens, UniProt O43364 129-215, R185T) (O43364 129-215 R185T): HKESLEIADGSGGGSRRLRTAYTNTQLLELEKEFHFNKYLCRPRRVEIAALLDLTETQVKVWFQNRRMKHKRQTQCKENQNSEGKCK

HOXA2 [17] = molecular target: HOXA2 (Homo sapiens, UniProt O43364 129-215, R185K)
Sequence of HOXA2 (Homo sapiens, UniProt O43364 129-215, R185K) (O43364 129-215 R185K): as the sequence (O43364 129-215 R185T) above, with T57K counted along it

HOXA2 [18] = molecular target: HOXA2 (Homo sapiens, UniProt O43364 129-215, Y150S)
Sequence of HOXA2 (Homo sapiens, UniProt O43364 129-215, Y150S) (O43364 129-215 Y150S): as the sequence (O43364 129-215 R185T) above, with Y22S, T57R counted along it

HOXA2 [19] = molecular target: HOXA2 (Homo sapiens, UniProt O43364 129-215)
Sequence of HOXA2 (Homo sapiens, UniProt O43364 129-215) (O43364 129-215): as the sequence (O43364 129-215 R185T) above, with T57R counted along it

NKX2-4 [20] = molecular target: T2, NKX2-4 (Homo sapiens, UniProt Q9H2Z4 175-261)
T2 sequence: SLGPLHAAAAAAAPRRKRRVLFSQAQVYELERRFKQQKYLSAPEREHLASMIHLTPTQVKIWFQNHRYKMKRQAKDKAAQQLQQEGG

NKX2-4 [21] = molecular target: T3, NKX2-4 (Homo sapiens, UniProt Q9H2Z4 175-261, R246Q)
T3 sequence: T2 sequence with R72Q

HOXD13 [22] = molecular target: HOXD13 (Homo sapiens, UniProt P35453 263-343, T313R)
Sequence of HOXD13 (Homo sapiens, UniProt P35453 263-343, T313R) (P35453 263-343 T313R): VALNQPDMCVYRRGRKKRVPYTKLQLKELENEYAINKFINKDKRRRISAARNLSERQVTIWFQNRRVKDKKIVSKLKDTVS

HOXD13 [23] = molecular target: HOXD13 (Homo sapiens, UniProt P35453 263-343)
Sequence of HOXD13 (Homo sapiens, UniProt P35453 263-343) (P35453 263-343): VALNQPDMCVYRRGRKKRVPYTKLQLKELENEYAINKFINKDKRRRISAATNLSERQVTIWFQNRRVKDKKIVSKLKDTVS

HOXD13 [24] = molecular target: HOXD13 (Homo sapiens, UniProt P35453 263-343, T313A)
Sequence of HOXD13 (Homo sapiens, UniProt P35453 263-343, T313A) (P35453 263-343 T313A): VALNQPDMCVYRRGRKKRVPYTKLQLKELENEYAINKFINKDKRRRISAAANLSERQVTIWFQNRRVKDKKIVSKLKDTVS

Sequence of HOXB6 (Homo sapiens, UniProt P17509 132-218, K202E) (P17509 132-218 K202E): as the sequence (P17509 132-218) above, with K71E counted along it

## AACTACTT
HOXB6 [1]
  binding signal: 9.54 upbm affinity estimate (log intensity, higher = more binding, comparable within an allelic series)
NKX2-6
  binding signal: 11.2 upbm affinity estimate (log intensity, higher = more binding, comparable within an allelic series)
HOXB6 [2]
  binding signal: 10.1 upbm affinity estimate (log intensity, higher = more binding, comparable within an allelic series)

## CGGATCCG
HOXB6 [1]
  binding signal: 9.01 upbm affinity estimate (log intensity, higher = more binding, comparable within an allelic series)
MSX2 [3]
  binding signal: 9.47 upbm affinity estimate (log intensity, higher = more binding, comparable within an allelic series)
ALX1 [4]
  binding signal: 6.32 upbm affinity estimate (log intensity, higher = more binding, comparable within an allelic series)
ALX3 [5]
  binding signal: 7.82 upbm affinity estimate (log intensity, higher = more binding, comparable within an allelic series)
ALX1 [6]
  binding signal: 6.18 upbm affinity estimate (log intensity, higher = more binding, comparable within an allelic series)
MSX2 [7]
  binding signal: 9.48 upbm affinity estimate (log intensity, higher = more binding, comparable within an allelic series)
ALX3 [8]
  binding signal: 7.83 upbm affinity estimate (log intensity, higher = more binding, comparable within an allelic series)
ALX3 [9]
  binding signal: 7.82 upbm affinity estimate (log intensity, higher = more binding, comparable within an allelic series)
ALX3 [10]
  binding signal: 7.74 upbm affinity estimate (log intensity, higher = more binding, comparable within an allelic series)
MSX2 [11]
  binding signal: 9.45 upbm affinity estimate (log intensity, higher = more binding, comparable within an allelic series)
NKX3-2 [12]
  binding signal: 10.3 upbm affinity estimate (log intensity, higher = more binding, comparable within an allelic series)
ALX1 [13]
  binding signal: 6.2 upbm affinity estimate (log intensity, higher = more binding, comparable within an allelic series)
ALX3 [14]
  binding signal: 7.82 upbm affinity estimate (log intensity, higher = more binding, comparable within an allelic series)
HOXB6 [2]
  binding signal: 8.86 upbm affinity estimate (log intensity, higher = more binding, comparable within an allelic series)
NKX3-2 [15]
  binding signal: 10.3 upbm affinity estimate (log intensity, higher = more binding, comparable within an allelic series)

## CAGCAGGG
HOXB6 [1]
  binding signal: 9.1 upbm affinity estimate (log intensity, higher = more binding, comparable within an allelic series)
HOXA2 [16]
  binding signal: 7.49 upbm affinity estimate (log intensity, higher = more binding, comparable within an allelic series)
HOXA2 [17]
  binding signal: 10.3 upbm affinity estimate (log intensity, higher = more binding, comparable within an allelic series)
HOXA2 [18]
  binding signal: 10.3 upbm affinity estimate (log intensity, higher = more binding, comparable within an allelic series)
HOXA2 [19]
  binding signal: 7.08 upbm affinity estimate (log intensity, higher = more binding, comparable within an allelic series)
HOXB6 [2]
  binding signal: 9.13 upbm affinity estimate (log intensity, higher = more binding, comparable within an allelic series)

## AGTTCGAG
NKX2-4 [20]
  binding signal: 11.3 upbm affinity estimate (log intensity, higher = more binding, comparable within an allelic series)
NKX2-4 [21]
  binding signal: 11.6 upbm affinity estimate (log intensity, higher = more binding, comparable within an allelic series)

## GGCCTCCC
HOXB6 [1]
  binding signal: 8.93 upbm affinity estimate (log intensity, higher = more binding, comparable within an allelic series)
HOXD13 [22]
  binding signal: 9.37 upbm affinity estimate (log intensity, higher = more binding, comparable within an allelic series)
HOXD13 [23]
  binding signal: 9.63 upbm affinity estimate (log intensity, higher = more binding, comparable within an allelic series)
HOXD13 [24]
  binding signal: 9.7 upbm affinity estimate (log intensity, higher = more binding, comparable within an allelic series)
HOXB6 [2]
  binding signal: 9.02 upbm affinity estimate (log intensity, higher = more binding, comparable within an allelic series)

## AAATCGAC
HOXB6 [1]
  binding signal: 9.47 upbm affinity estimate (log intensity, higher = more binding, comparable within an allelic series)
HOXB6 [2]
  binding signal: 10.1 upbm affinity estimate (log intensity, higher = more binding, comparable within an allelic series)

## GAGGGGCA
HOXB6 [1]
  binding signal: 9.15 upbm affinity estimate (log intensity, higher = more binding, comparable within an allelic series)
HOXB6 [2]
  binding signal: 9.24 upbm affinity estimate (log intensity, higher = more binding, comparable within an allelic series)

## CCAATTTC
HOXB6 [1]
  binding signal: 9.48 upbm affinity estimate (log intensity, higher = more binding, comparable within an allelic series)
HOXB6 [2]
  binding signal: 10.1 upbm affinity estimate (log intensity, higher = more binding, comparable within an allelic series)

## CCACGGAC
HOXB6 [1]
  binding signal: 9.01 upbm affinity estimate (log intensity, higher = more binding, comparable within an allelic series)
HOXB6 [2]
  binding signal: 9.02 upbm affinity estimate (log intensity, higher = more binding, comparable within an allelic series)

## CGTTGCCC
HOXB6 [1]
  binding signal: 9.13 upbm affinity estimate (log intensity, higher = more binding, comparable within an allelic series)
HOXB6 [2]
  binding signal: 9.12 upbm affinity estimate (log intensity, higher = more binding, comparable within an allelic series)

## GCACGTGC
HOXB6 [1]
  binding signal: 9.35 upbm affinity estimate (log intensity, higher = more binding, comparable within an allelic series)
HOXB6 [2]
  binding signal: 9.36 upbm affinity estimate (log intensity, higher = more binding, comparable within an allelic series)

## GCCCCGCA
HOXB6 [1]
  binding signal: 9.01 upbm affinity estimate (log intensity, higher = more binding, comparable within an allelic series)
HOXB6 [2]
  binding signal: 9.08 upbm affinity estimate (log intensity, higher = more binding, comparable within an allelic series)

## AAGTACGA
HOXB6 [1]
  binding signal: 9.65 upbm affinity estimate (log intensity, higher = more binding, comparable within an allelic series)
HOXB6 [2]
  binding signal: 10.3 upbm affinity estimate (log intensity, higher = more binding, comparable within an allelic series)

## GATGCCCC
HOXB6 [1]
  binding signal: 9.11 upbm affinity estimate (log intensity, higher = more binding, comparable within an allelic series)
HOXB6 [2]
  binding signal: 8.96 upbm affinity estimate (log intensity, higher = more binding, comparable within an allelic series)

## AGGCGGAC
HOXB6 [1]
  binding signal: 9.08 upbm affinity estimate (log intensity, higher = more binding, comparable within an allelic series)
HOXB6 [2]
  binding signal: 9.04 upbm affinity estimate (log intensity, higher = more binding, comparable within an allelic series)

## GGGTCCGA
HOXB6 [1]
  binding signal: 9.03 upbm affinity estimate (log intensity, higher = more binding, comparable within an allelic series)
HOXB6 [2]
  binding signal: 9.07 upbm affinity estimate (log intensity, higher = more binding, comparable within an allelic series)

## CATTAGGC
HOXB6 [1]
  binding signal: 9.37 upbm affinity estimate (log intensity, higher = more binding, comparable within an allelic series)
HOXB6 [2]
  binding signal: 10.4 upbm affinity estimate (log intensity, higher = more binding, comparable within an allelic series)

## CCGAGCGC
HOXB6 [1]
  binding signal: 9.06 upbm affinity estimate (log intensity, higher = more binding, comparable within an allelic series)
HOXB6 [2]
  binding signal: 9.04 upbm affinity estimate (log intensity, higher = more binding, comparable within an allelic series)

## AGCCTAGG
HOXB6 [1]
  binding signal: 9.04 upbm affinity estimate (log intensity, higher = more binding, comparable within an allelic series)
HOXB6 [2]
  binding signal: 9.03 upbm affinity estimate (log intensity, higher = more binding, comparable within an allelic series)

## CCCTCCGA
HOXB6 [1]
  binding signal: 9.02 upbm affinity estimate (log intensity, higher = more binding, comparable within an allelic series)
HOXB6 [2]
  binding signal: 8.91 upbm affinity estimate (log intensity, higher = more binding, comparable within an allelic series)

## CCCGGTAG
HOXB6 [1]
  binding signal: 9.07 upbm affinity estimate (log intensity, higher = more binding, comparable within an allelic series)
HOXB6 [2]
  binding signal: 9.12 upbm affinity estimate (log intensity, higher = more binding, comparable within an allelic series)

## AGTCGCCC
HOXB6 [1]
  binding signal: 8.98 upbm affinity estimate (log intensity, higher = more binding, comparable within an allelic series)
HOXB6 [2]
  binding signal: 9.09 upbm affinity estimate (log intensity, higher = more binding, comparable within an allelic series)

## CCCCGGTC
HOXB6 [1]
  binding signal: 8.98 upbm affinity estimate (log intensity, higher = more binding, comparable within an allelic series)
HOXB6 [2]
  binding signal: 9.03 upbm affinity estimate (log intensity, higher = more binding, comparable within an allelic series)

## AATGATTG
HOXB6 [1]
  binding signal: 9.68 upbm affinity estimate (log intensity, higher = more binding, comparable within an allelic series)
HOXB6 [2]
  binding signal: 10.7 upbm affinity estimate (log intensity, higher = more binding, comparable within an allelic series)

## GGCGGCAC
HOXB6 [1]
  binding signal: 9.08 upbm affinity estimate (log intensity, higher = more binding, comparable within an allelic series)
HOXB6 [2]
  binding signal: 9.21 upbm affinity estimate (log intensity, higher = more binding, comparable within an allelic series)

## CGGCGCGC
HOXB6 [1]
  binding signal: 9.13 upbm affinity estimate (log intensity, higher = more binding, comparable within an allelic series)
HOXB6 [2]
  binding signal: 9.19 upbm affinity estimate (log intensity, higher = more binding, comparable within an allelic series)

## AGTTATTG
HOXB6 [1]
  binding signal: 9.58 upbm affinity estimate (log intensity, higher = more binding, comparable within an allelic series)
HOXB6 [2]
  binding signal: 10.6 upbm affinity estimate (log intensity, higher = more binding, comparable within an allelic series)

## CAACATAA
HOXB6 [1]
  binding signal: 9.7 upbm affinity estimate (log intensity, higher = more binding, comparable within an allelic series)
HOXB6 [2]
  binding signal: 10.4 upbm affinity estimate (log intensity, higher = more binding, comparable within an allelic series)
